This note sets out measurements from PubChem BioAssay (Tox21).

A short description of assay [1]: Nuclear factor erythroid 2-related factor 2/antioxidant responsive element (Nrf2/ARE) small molecule agonists: qHTS cell viability counter screen in human keratinocytes (AID 1919968; active = well fitted curve in the direction sought with a large enough effect in the repeat runs; an effect the other way counts as inactive or inconclusive; note: nearly all actives have a fitted effect of over 55% in size; note: potency is the fitted concentration of half-maximal effect). An outline of the steps:
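In human HaCaT keratinocytes stably expressing an ARE-driven luciferase, compound exposure lasted 23 h at 37 C under 5% CO2. Viable cells are quantified with a protease-based fluorogenic reagent (CellTiter-Fluor) read 1 h after addition.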
(In general: qHTS replaces the single test concentration by a dilution series.)

The nature of assay [2]: Nuclear factor erythroid 2-related factor 2/antioxidant responsive element (Nrf2/ARE) small molecule agonists: luciferase reporter gene qHTS assay in human keratinocytes (AID 1919969). Note: nearly all actives have a fitted effect of over 35% in size. Background: A reporter such as luciferase makes a cellular process visible.
The target of assay [3] is Gonadotropin-releasing hormone receptor (Homo sapiens) (UniProt P30968). Put plainly: Human gonadotropin-releasing hormone receptor (GnRHR) small molecule agonists, calcium flux assay in GnRHR-HEK293 cells (AID 1920063). Note: nearly all actives have a fitted effect of over 35% in size. Note: potency is the fitted concentration of half-maximal effect. An outline of the steps: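 Intracellular calcium rise is the read-out: engineered human GnRHR HEK293 cells, dye-loaded, are exposed to DMSO-dissolved compounds and fluorescence at Ex/Em 480/540 is tracked for 3 min.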
(Calcium assays in cells follow changes in intracellular calcium, usually with a dye or a luminescent sensor.)

In assay [4] the target is KiSS-1 receptor (Homo sapiens) (UniProt Q969F8). Briefly: Human kisspeptin (KISS1R) small molecule agonists, calcium flux assay in KISS1R-HEK293 cells (AID 1920064; active = well fitted curve in the direction sought with a large enough effect in the repeat runs; an effect the other way counts as inactive or inconclusive). In a few lines: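 Concentration-response testing used 15 concentrations in triplicate on human KISS1R-expressing HEK293 cells. Calcium-dependent fluorescence (Ex/Em 480/540) was followed kinetically for 3 min after compound transfer.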

Assay [5] in a line: G protein-coupled receptor (GPCR) small molecule agonists, calcium flux assay: HEK293 wild type cell line counter screen (AID 1920065). An outline of the steps: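 Fluorescence intensity signals activation. After overnight (18 h) culture and a 1 h calcium dye load at 37 C, compounds are added by pin tool and the plate read at 480/540 nm for 3 min in 1 s steps.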
The nature of assay [6]: p53 small molecule agonists, cell-based qHTS assay with human liver microsomes (AID 1963577).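 Note: p53 response element beta-lactamase reporter cells with liver microsomes plus NADPH.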 An outline of the steps:
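Reporter activation was measured by LiveBLAzer fluorescence intensity in p53RE-bla cells, which had been exposed to compounds for 16 h at 37 C alongside 0.5 mg/mL human liver microsomes and 0.5 mg/mL NADPH (final concentrations).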

Assay [7] in a line: p53 small molecule agonists, cell-based qHTS assay with rat liver microsomes (AID 1963578). An outline of the steps:
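Compound in DMSO added to p53RE-bla cells 5 h post-plating; rat microsomes/NADPH 0.5 mg/mL final; 16 h, 37 C; LiveBLAzer 2 h RT.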

Assay [8] in a line: p53 small molecule agonists, cell-based qHTS assay with human liver microsomes: qHTS cell viability counter screen (AID 1963579). Note: nearly all actives have a fitted effect of over 45% in size. Note: potency is the fitted concentration of half-maximal effect. In a few lines:
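HLM-supplemented (0.5 mg/mL final) and NADPH-supplemented (0.5 mg/mL final) p53RE-bla cultures, 4,000 cells per well, were dosed with compounds in DMSO for 16 h at 37 C; luminescent ATP detection (CellTiter-Glo, 30 min, room temperature) quantified surviving cells.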

Assay [9] in a line: p53 small molecule agonists, cell-based qHTS assay: qHTS cell viability counter screen (AID 1963581). Note: nearly all actives have a fitted effect of over 45% in size. Note: potency is the fitted concentration of half-maximal effect. An outline of the steps:
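Luminescence from CellTiter-Glo, reflecting ATP content, serves as the cytotoxicity measure; it is taken after the 2 h reporter substrate step in HCT-116 p53RE-bla cells dosed for 16 h at 37 C.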

Assay [10] can be described thus: p53 small molecule agonists, cell-based qHTS assay (AID 1963582; active = well fitted activation curve with a large enough effect in the signal ratio in the repeat runs, not every such curve was filed as active; the % refers to the signal ratio). In a few lines: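 After plating, p53RE-bla cells sat 5 h in the incubator; compounds or DMSO vehicle were pinned in; a 16 h incubation at 37 C followed; FRET substrate was added and, 2 h later at RT, fluorescence was measured.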
Assay [11] has as its target 5-hydroxytryptamine receptor 2A (Homo sapiens) (UniProt P28223). Put plainly: 5-hydroxytryptamine receptor 2A (HTR2A) small molecule agonists, cell-based qHTS assay (AID 1963587). Note: nearly all actives have a fitted effect of over 30% in size. Note: potency is the fitted concentration of half-maximal effect. An outline of the steps:
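CHO cells stably expressing human HTR2A, plated 18 h, loaded with calcium dye 1 h at 37 C. Agonist mode: compounds added and intracellular calcium fluorescence recorded kinetically for 2 min at 1 sec intervals.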

The target of assay [12] is Muscarinic acetylcholine receptor M1 (Homo sapiens) (UniProt P11229). Briefly: Cholinergic receptor muscarinic 1 (CHRM1) small molecule antagonists, cell-based qHTS assay (AID 1963588). Note: nearly all actives have a fitted effect of over 40% in size. Note: potency is the fitted concentration of half-maximal effect. An outline of the steps:
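Compounds were tested at 15 concentrations in three independent runs. Dye-loaded CHRM1-CHO cells were exposed 5 min at room temperature before stimulation by acetylcholine added at 50nM. Intracellular calcium was read kinetically on FDSS for 3 min.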

The target is the same in assay [13]. Briefly: Cholinergic receptor muscarinic 1 (CHRM1) small molecule agonists, cell-based qHTS assay (AID 1963589). Note: nearly all actives have a fitted effect of over 35% in size. In a few lines: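 Fluorescent calcium dye reports M1 activation in stably transfected CHO cells. Compounds, 15 concentrations, added after 1 h dye loading at 37 C; kinetic reading at 1 sec intervals.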
Assay [14] in a line: cAMP Responsive Elements (CRE) small molecule agonists, cell-based qHTS assay (AID 1963590). In a few lines: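 Compound exposure lasted 3 h at 37 C/5% CO2 in CRE-bla HEK 293T cells grown in assay medium with 10% dialyzed FBS and 25 mM HEPES. Reporter signal came from LiveBLAzer B/G FRET substrate, 2 h, room temperature.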
Assay [15] in a line: cAMP Responsive Elements (CRE) small molecule antagonists, cell-based qHTS assay (AID 1963591; active = well fitted inhibition curve with a large enough effect in the signal ratio in the repeat runs, not every such curve was filed as active; the % refers to the signal ratio). An outline of the steps: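 Stimulation used NKH477 at a final 0.25 uM for 3 h in compound-treated CRE-bla HEK293T cells, seeded 18 h beforehand. Reporter activity was measured with LiveBLAzer B/G FRET substrate after 2 h at room temperature.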
Assay [16] has as its target Beta-2 adrenergic receptor (Homo sapiens) (UniProt P07550). Put plainly: Adrenergic beta2 receptor (ADRB2) small molecule antagonists, cell-based qHTS assay (AID 1963592). Note: series mostly up to about 92 µM; nearly all actives have a fitted effect of over 50% in size. In a few lines: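 Assay format: CHO-ADRB2 cells, 18-20hr seeding at 37C/5% CO2, then compound plus 1nM isoproterenol agonist mix for 0.5hr RT. Homogeneous time-resolved fluorescence cAMP detection after 1hr, expressed as 665/615 nm ratio.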

Assay [17] concerns the target D(2) dopamine receptor (Homo sapiens) (UniProt P14416). Put plainly: Dopamine D2 receptor (DRD2) small molecule agonists, cell-based qHTS assay (AID 1963594). Note: nearly all actives have a fitted effect of over 35% in size. An outline of the steps: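 HEK293 cells stably expressing human DRD2, pre-treated with PDE inhibitor Ro20-1724 (0.1 mM final) and compound 10 min at room temperature, then stimulated with NKH477 (200nM […]) for 30 min. cAMP read by HTRF (665/620 nm).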

The target is the same in assay [18]. Put plainly: Dopamine D2 receptor (DRD2) small molecule antagonists, cell-based qHTS assay (AID 1963595; active = well fitted inhibition curve with a large enough effect in the signal ratio in the repeat runs, with a control signal flat; the % refers to the signal ratio; note: potency is the fitted concentration of half-maximal effect). In a few lines: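 HTRF cAMP read-out at 665 and 620 nm emission (340 nm excitation). Antagonist mode: compounds were tested against 12 nM quinpirole in DRD2-HEK293 cells, with 200 nM NKH477 raising cAMP and 0.1 mM Ro20-1724 blocking its breakdown.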
Assay [19] has as its target 5-hydroxytryptamine receptor 2A (Homo sapiens) (UniProt P28223). Put plainly: 5-hydroxytryptamine receptor 2A (HTR2A) small molecule antagonists, cell-based qHTS assay (AID 1963586). Note: nearly all actives have a fitted effect of over 45% in size. Note: potency is the fitted concentration of half-maximal effect. An outline of the steps: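 CHO cells stably expressing human HTR2A were plated for 18 h at 37 C, then loaded with calcium dye for 1 h. Compounds were preincubated 5 min at room temperature before DOI (4 nM solution) was added. Kinetic fluorescence was read for 3 min.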

Assay [20] can be described thus: p53 small molecule agonists, cell-based qHTS assay with rat liver microsomes: qHTS cell viability counter screen (AID 1963580). Note: nearly all actives have a fitted effect of over 45% in size. In a few lines: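 Cytotoxicity counter screen: intracellular ATP measured by CellTiter-Glo luminescence in the same wells as the beta-lactamase reporter read, on HCT-116 p53RE-bla cells exposed 16 h at 37 C to compounds with rat liver microsomes and NADPH, each 0.5 mg/mL final.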

Molecules are shown by their SMILES. Values joined by “and” are separate entries in the source; they are usually repeats but may differ in a detail not shown here. Equal values may be shown once. Records with an inconclusive call do not appear. Some compounds were tested as several samples or in several runs, with calls that do not always agree. Active and inactive are the calls of the source. Unless noted, calls come from the whole dose curve.

Chain of 5-hydroxytryptamine receptor 2A (Homo sapiens) (P28223 whole entry, looked up): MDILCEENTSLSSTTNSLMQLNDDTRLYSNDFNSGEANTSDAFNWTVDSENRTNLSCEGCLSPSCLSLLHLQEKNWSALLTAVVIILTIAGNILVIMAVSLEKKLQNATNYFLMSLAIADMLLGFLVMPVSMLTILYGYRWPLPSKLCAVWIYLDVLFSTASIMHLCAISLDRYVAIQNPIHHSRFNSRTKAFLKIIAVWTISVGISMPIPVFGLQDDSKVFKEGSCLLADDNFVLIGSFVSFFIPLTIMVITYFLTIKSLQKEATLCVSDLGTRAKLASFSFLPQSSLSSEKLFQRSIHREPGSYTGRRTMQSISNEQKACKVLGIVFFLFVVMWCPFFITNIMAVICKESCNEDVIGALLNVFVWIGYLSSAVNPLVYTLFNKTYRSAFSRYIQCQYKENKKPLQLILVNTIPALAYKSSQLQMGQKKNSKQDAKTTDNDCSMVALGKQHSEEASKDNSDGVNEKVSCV
Chain of D(2) dopamine receptor (Homo sapiens) (P14416 whole entry, looked up): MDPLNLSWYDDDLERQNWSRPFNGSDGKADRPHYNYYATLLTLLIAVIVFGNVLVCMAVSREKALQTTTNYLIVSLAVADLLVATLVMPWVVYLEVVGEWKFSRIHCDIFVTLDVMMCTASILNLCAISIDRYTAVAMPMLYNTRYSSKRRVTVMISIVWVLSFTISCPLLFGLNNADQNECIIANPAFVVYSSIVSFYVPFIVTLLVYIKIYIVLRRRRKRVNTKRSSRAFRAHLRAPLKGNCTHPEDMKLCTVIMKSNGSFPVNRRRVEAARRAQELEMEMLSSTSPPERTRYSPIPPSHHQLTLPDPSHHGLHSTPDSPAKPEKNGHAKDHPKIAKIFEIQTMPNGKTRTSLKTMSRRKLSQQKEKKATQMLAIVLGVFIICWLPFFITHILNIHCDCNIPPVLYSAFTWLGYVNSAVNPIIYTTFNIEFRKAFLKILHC
Chain of Muscarinic acetylcholine receptor M1 (Homo sapiens) (P11229 whole entry, looked up): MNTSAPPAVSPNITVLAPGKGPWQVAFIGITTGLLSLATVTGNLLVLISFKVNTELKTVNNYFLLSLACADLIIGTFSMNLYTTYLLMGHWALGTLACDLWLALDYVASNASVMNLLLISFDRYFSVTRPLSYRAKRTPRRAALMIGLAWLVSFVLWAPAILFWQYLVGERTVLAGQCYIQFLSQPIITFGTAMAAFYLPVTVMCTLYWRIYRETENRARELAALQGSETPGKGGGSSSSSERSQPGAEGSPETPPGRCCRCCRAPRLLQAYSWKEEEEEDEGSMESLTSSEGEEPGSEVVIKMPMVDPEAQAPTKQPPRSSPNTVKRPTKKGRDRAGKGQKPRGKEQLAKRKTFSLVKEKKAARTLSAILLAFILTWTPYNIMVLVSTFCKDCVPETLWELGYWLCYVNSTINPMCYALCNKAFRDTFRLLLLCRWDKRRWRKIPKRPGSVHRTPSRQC
Chain of Gonadotropin-releasing hormone receptor (Homo sapiens) (P30968 whole entry, looked up): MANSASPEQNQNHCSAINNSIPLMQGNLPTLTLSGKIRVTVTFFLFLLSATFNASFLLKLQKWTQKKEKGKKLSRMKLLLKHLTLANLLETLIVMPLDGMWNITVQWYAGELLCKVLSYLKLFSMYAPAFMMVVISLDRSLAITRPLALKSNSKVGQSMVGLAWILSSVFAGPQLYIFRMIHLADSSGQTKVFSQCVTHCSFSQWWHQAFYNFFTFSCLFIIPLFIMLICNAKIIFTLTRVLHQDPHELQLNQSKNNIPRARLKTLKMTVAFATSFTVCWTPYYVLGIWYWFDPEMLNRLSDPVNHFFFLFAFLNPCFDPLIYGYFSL
Chain of KiSS-1 receptor (Homo sapiens) (Q969F8 whole entry, looked up): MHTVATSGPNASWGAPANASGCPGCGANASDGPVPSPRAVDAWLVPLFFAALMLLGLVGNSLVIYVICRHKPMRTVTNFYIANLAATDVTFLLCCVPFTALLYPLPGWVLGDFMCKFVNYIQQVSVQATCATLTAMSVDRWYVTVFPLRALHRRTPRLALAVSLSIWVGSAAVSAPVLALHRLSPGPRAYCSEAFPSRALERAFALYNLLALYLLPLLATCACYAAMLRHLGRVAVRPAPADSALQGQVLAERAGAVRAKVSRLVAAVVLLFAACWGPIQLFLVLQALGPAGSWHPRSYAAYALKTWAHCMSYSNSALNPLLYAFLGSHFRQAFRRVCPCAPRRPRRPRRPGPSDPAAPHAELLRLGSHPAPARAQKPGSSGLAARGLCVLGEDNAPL
Chain of Beta-2 adrenergic receptor (Homo sapiens) (P07550 whole entry, looked up): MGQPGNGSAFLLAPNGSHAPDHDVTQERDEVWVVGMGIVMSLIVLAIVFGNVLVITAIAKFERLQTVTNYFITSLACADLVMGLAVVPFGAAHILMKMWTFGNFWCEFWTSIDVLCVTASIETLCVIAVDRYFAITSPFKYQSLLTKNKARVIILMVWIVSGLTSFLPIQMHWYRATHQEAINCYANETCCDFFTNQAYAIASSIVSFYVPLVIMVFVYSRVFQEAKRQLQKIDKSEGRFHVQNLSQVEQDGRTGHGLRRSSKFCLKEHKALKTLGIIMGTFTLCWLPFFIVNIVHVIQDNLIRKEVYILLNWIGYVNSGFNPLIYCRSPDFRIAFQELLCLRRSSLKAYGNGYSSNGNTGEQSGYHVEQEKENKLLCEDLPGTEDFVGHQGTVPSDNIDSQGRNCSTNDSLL

In the case of `C#CC(C)(C)NC(=O)c1cc(Cl)cc(Cl)c1`, the Potency entry in [1], in assay [2], in assay [3], in assay [4], in assay [5] and in [6] was “inactive” each time. For the same compound, the Potency result in assay [7], in assay [8], in [9], in assay [10], in assay [11] and in assay [12] was “inactive” throughout. Further, the Potency entry in assay [13], in assay [14], in assay [15], in assay [16], in assay [17] and in assay [18] was “inactive” throughout.

Consider `CCCCCCCCCCCC[N+](C)(C)CCOc1ccccc1`, for which the Potency in [1] was 27.3 µM (active); in [3] it was 38.9 µM (active) and 16.9 µM (active); in assay [8], 45.8 µM (active) and inactive; in assay [9], 45.8 µM (active) and inactive; in [19] it was 133 nM (active) and 46 nM (active); in assay [11] it was 43.7 µM (active). Further, the Potency in assay [12] is 748 nM (active) and inactive; in [18], 48.6 µM (active). Moreover, the Potency result in assay [2], in assay [4], in assay [5], in assay [6], in [7] and in assay [10] was “inactive” each time. Moreover, the Potency entry in assay [13], in [15] and in assay [16] was “inactive” throughout.

As to `CN(CCCC(=O)c1cccnc1)N=O`, the Potency result in [1], in assay [2], in assay [3], in assay [4], in assay [5] and in [6] was “inactive” throughout. Besides, the Potency result in assay [7], in assay [20], in assay [9], in [10], in assay [19] and in assay [11] was “inactive” each time. Moreover, the Potency entry in [12], in assay [13], in assay [14], in assay [15], in [16] and in [17] was “inactive” in each case. In addition, in assay [18], the Potency result is “inactive”.

Take `O=C(CCN1CC1)OCC(CO)(COC(=O)CCN1CC1)COC(=O)CCN1CC1`: the Potency result in assay [1], in assay [2], in [3], in assay [4], in assay [5] and in assay [6] was “inactive” each time. The Potency entry in assay [7], in [8], in [9], in assay [10], in assay [19] and in assay [12] was “inactive” in each case. Moreover, the Potency entry in assay [13], in assay [14], in assay [15], in assay [16], in assay [17] and in assay [18] was “inactive” in each case.

For the compound `CCCCCON=O`, the Potency result in assay [1], in assay [2], in assay [3], in assay [4], in [5] and in assay [6] was “inactive” each time. The Potency entry in assay [7], in [8], in assay [9], in [10], in assay [19] and in assay [11] was “inactive” throughout. The Potency result in assay [13], in assay [14], in assay [15], in assay [16], in assay [17] and in [18] was “inactive” each time.

With `CCCCOCCOC(C)=O`, the Potency entry in [1], in assay [2], in [3], in [4], in assay [5] and in [6] was “inactive” throughout. The Potency result in assay [7], in assay [8], in assay [9], in [10], in assay [19] and in assay [11] was “inactive” throughout. Also, the Potency entry in assay [12], in assay [14], in [15], in assay [16], in [17] and in [18] was “inactive” in each case.

Regarding `ClCc1cccnc1`, the Potency entry in assay [1], in [2], in [3], in assay [4], in assay [5] and in assay [6] was “inactive” each time. For the same compound, the Potency result in assay [7], in assay [20], in assay [9], in assay [10], in [19] and in [11] was “inactive” throughout. Further, the Potency result in [12], in [13], in assay [14], in [15], in assay [16] and in assay [18] was “inactive” throughout.

With `Cc1coc2c1CCC(C)C2` (centres undefined), the Potency entry in [1], in assay [2], in assay [3], in assay [4], in assay [5] and in assay [6] was “inactive” in each case. Besides, the Potency result in assay [7], in assay [8], in assay [10], in assay [19], in assay [11] and in assay [12] was “inactive” each time. The Potency result in assay [13], in assay [14], in assay [15], in [16], in assay [17] and in assay [18] was “inactive” throughout.
